Test results as given in the supplement of paper PMC10338343.
± gives the standard deviation.

tested on: EfPiwi piRISC loaded with piRNA #1 (26 nt); experiment: pre-steady-state target cleavage rate (min^-1); auxiliary factor: 500 nM Ephydatia muelleri Gtsf1; guide: piRNA #1 5'p-UGAGGUAGUAGGUUGUAUAGUAUCCA; MIWI and MILI are mouse PIWI proteins and EfPiwi is from a freshwater sponge; tags in brackets are library labels; higher = faster piRNA-guided slicing of the target
In short: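 Active affinity-purified piRISC carrying one synthetic guide (1 nM) was mixed with a transcribed, DNA-blocked target RNA library […] in HEPES–potassium acetate buffer at 33 °C for 0–8 or 0–960 min, with or without 500 nM GTSF1 partner protein. Uncleaved targets were then sequenced and normalised to depth and to weakly complementary targets. Three trials were pooled, and k3 was capped at 0.0001 min^-1. A burst-and-steady-state fit was applied to obtain the pre-steady-state cleavage rate.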

In order of falling “pre-steady-state target cleavage rate” value:
1. GGAGACCUAUCUAUACAACCUACUACCUCU [g2:g20:cont:t1U]  0.993 ± 0.45
2. GGAGAGGUUACUAUACAACCUACUACCUCA  0.0625 ± 0.025
3. GGAGAGGAUACUCAUACAACCUACUACCUCA  0.0605 ± 0.024
4. GGAGACGAUACUAUAUCAACCUACUACCUCA  0.0198 ± 0.0082
5. GGAGACCUUACUAUACACCCUACUACCUCA  0.00862 ± 0.0036
6. GGAGACCUUACUAUACAACCUACUACCUAA  0.00756 ± 0.0045
7. GGAGAGGAUACUAUACCACCUACUACCUCA  0.00648 ± 0.003
8. GGAGACCUUAGAAUACAACCUACUACCUCA  0.00613 ± 0.0038
9. GGAGACGAUACUAUACAACCUACUACCAGA  0.00503 ± 0.0015
10. GGAGAGGAUACUAUACAAGCAACUACCUCA  0.00405 ± 0.0022
11. GGAGAGGAUACUAUACAACCUAGCUACCUCA  0.0038 ± 0.0017
12. GGAGAGGAUACUAUACAACCUCACUACCUCA  0.00378 ± 0.0026
13. GGAGUGGAUACUAUACAUCCUACUAGCUCA  0.00367 ± 0.0024
14. GGAGACCUUACUAUACAACGUACUUCCUCA  0.00315 ± 0.0021
15. GGAGACCAUACUAUACAUCCUACUACCUGA  0.00312 ± 0.0018
16. GGAGAGGAUACUAUUCAACCUUCUACCUCA  0.0031 ± 0.0028
17. GGAGUGGAUACAAUACAACCUACUAGCUCA  0.00216 ± 0.0014
